A short description of experiment [1]: yeast TOR pathway RPL19A-GFP modulators, primary screen, cell-based, S. cerevisiae, multiplex flow cytometry (AID 1862).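 Note: lower values mimic rapamycin by blocking the RPL19A rise seen in DMSO cells.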 Conditions: S. cerevisiae RPL19A-GFP strain, flow cytometry fluorescence, 3 h; at 10 µM; stronger effect = lower value.
The nature of experiment [2]: modulators of MEP2-GFP levels in yeast, primary screen, S. cerevisiae, multiplex flow cytometry (AID 1867;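 active = GFP response, as percent of the DMSO control, above the screen-wide mean plus 3 SD, about 139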;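 note: median GFP channel fluorescence of barcode-gated MEP2-GFP cells measured by flow cytometry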). The note with it: S. cerevisiae MEP2-GFP strain, 3 h, at 10 µM, stronger effect = higher value, 100% means same as DMSO wells. In general terms: Flow cytometry measures light scatter and fluorescence of single cells or particles in a stream.
Experiment [3] is described as follows: modulators of CIT2-GFP expression in yeast, primary screen, S. cerevisiae, GFP fusion, multiplex flow cytometry (AID 1870;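 active = percent response above a set limit, the screen-wide mean plus 3 SD, cut at about 130% in these data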;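 note: barcoded CIT2-GFP strain pooled with four other GFP strains with rapamycin as positive control; median GFP fluorescence per well over plate mean of DMSO wells so 100% = DMSO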). The note with it: 3 h, at 10 µM, stronger effect = higher value.
A short description of experiment [4]: modulators of LAP4-GFP expression in yeast, primary screen, S. cerevisiae, multiplex flow cytometry (AID 1873;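 active = GFP signal, as percent of the solvent control, above the screen mean plus 3 SD, about 149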). The note with it: 3 h, at 10 µM, stronger effect = higher value.
The nature of experiment [5]: modulators of AGP1-GFP expression in yeast TOR pathway, primary screen, cell-based, multiplex flow cytometry, S. cerevisiae (AID 1887;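 active = GFP signal above the screen-wide mean plus 3 SD, that is over about 124.5% of the solvent control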;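 note: AGP1-GFP fusion strain of S. cerevisiae within a five-strain barcoded multiplex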). The note with it: 3 h, at 10 µM, stronger effect = higher value.
Experiment [6] is described as follows: inhibitors of CD8+ T cell-vesicle binding, pilot screen, LFA-1/ICAM-1 modulator project, MLPCN validation set, flow cytometry (AID 2523;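 active = response below a set limit, under 55% cells CD8-positive and vesicle-bound, and CD8 cells' 90th-percentile brightness under 279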;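 for vesicle binding response: mean PE anti-B7-1 fluorescence of CD8+ cells relative to row control; 100% = QL9-loaded vesicles with DMSO vehicle in the same plate row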). The note with it: 2C mouse CD8+ T cells, at 7 µM, stronger effect = lower value; double positive events: measured here: CD8+/vesicle+ event percentage.
Experiment [7] has as its target Integrin beta-1 (Homo sapiens) + Integrin alpha-4 (Homo sapiens) (UniProt P13612+P05556). The experiment in a line: inhibition of HUTS-21 binding to VLA-4, pilot screen, VLA-4 allosteric modulator project, U937 cells, HUTS-21 mAb, flow cytometry, validation set (AID 2674;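 active = inhibition above 50%, about 3 SD of the validation set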;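 note: antibody binding induced by the VLA-4 ligand LDV present at three times its Kd; 0% = LDV ligand with antibody and no compound and 100% = antibody without LDV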). Conditions: HUTS-21 LIBS mAb binding, at 6.7 µM, stronger effect = higher value, binding induced by LDV ligand.

Experiment [8] in a line: superoxide lowering in aged yeast cells, pilot screen, validation compound set (AID 2706;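 active = superoxide response below 65% of plate, a cut near 3 SD across the whole screen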;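 note: yeast exposed to compound for one week at 30 degrees C before staining; 100% = mean of all compound wells on the same plate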). Conditions: S. cerevisiae aging, superoxide DHE fluorescence; at 10 µM; stronger effect = lower value.
The target of experiment [9] is Beta-adrenergic receptor kinase 1 (Homo sapiens) (UniProt P25098). The experiment can be described thus: GRK2 binders displacing RNA aptamer, biochemical, validation, human GRK2, bead flow cytometry (AID 488806;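 active = aptamer binding inhibition above 30%, about 3 SD of noise from non-fluorescent compounds; inactive = inhibition at or below 30%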). Conditions: bead-bound GRK2, FAM-aptamer displacement, at 10 µM, stronger effect = higher value.
The target of experiment [10] is Beta-2 adrenergic receptor (Homo sapiens) (UniProt P07550). The experiment in a line: beta2AR agonists driving receptor internalization, pilot screen, cell-based, FAP fluorogen, flow cytometry, validation set (AID 504459;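 active = percent response above 42, roughly 3 SD of non-fluorescent test compounds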;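 note: agonist-driven loss of surface beta2AR via internalization measured by FAP dye flow cytometry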). Conditions: Am2.2-beta2AR cells, FAP surface receptor flow cytometry; at 10 µM; stronger effect = higher value.
Experiment [11] deals with AP-2 complex subunit beta (Homo sapiens) (UniProt P63010). The experiment can be described thus: inhibitors of arrestin peptide binding to AP2, pilot screen, biochemical, validation set, GST-AP2 beads, flow cytometry (AID 504541;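 active = inhibition above 54%, about 3 SD of non-fluorescent compounds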;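 note: AP2 carries R879A mutation and is captured from E. coli lysate; bead-bound FITC arrestin peptide fluorescence measuring arrestin peptide binding to AP2; 0% = DMSO wells and 100% = excess unlabeled arrestin peptide control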). Conditions: FITC arrestin peptide, at 10 µM, stronger effect = higher value, AP2 beta2 appendage fragment, R879A mutant.
A short description of experiment [12]: yeast V-ATPase proton transport modulators, S. cerevisiae, pHLuorin, HTS validation (AID 504600; in the data active = response above about 15%;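 note: plate controls were DMSO for no effect and reference compound for full effect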). Conditions: S. cerevisiae pHLuorin cytosolic pH, at 10 µM, stronger effect = higher value.
Experiment [13] deals with anti-desmoglein-3 scFv antibody binding to human DSG3. The experiment can be described thus: inhibitors of anti-DSG3 scFv binding to DSG3, pilot screen, biochemical, validation compound set, bead-based, flow cytometry (AID 588368;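 active = binding below the plate cutoff, the plate median minus 3 SD, with a reading above zero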;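 note: signal is the median channel fluorescence of bead-bound GFP antibody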). The note with it: Protein G beads, DSG3-Fc, scFv-GFP binding, at 10 µM, stronger effect = lower value.
A short description of experiment [14]: inhibitors of fungal efflux pumps CDR1, CDR2, MDR1, pilot screen, validation compound set, multiplex, phenotypic (AID 588506;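 active = efflux inhibition above 0.42, the validation set average plus 4 SD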;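 note: Nile Red retained in cells so higher fluorescence means more efflux inhibition; 0 = negative control wells and 1 = enniatin B 25 µM full block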). The note with it: S. cerevisiae pump-expressing triplex, Nile Red efflux flow cytometry; at 10 µM; stronger effect = higher value; the pumps come from Candida albicans.
Experiment [15] concerns the target ATP-binding cassette sub-family B member 6 (Homo sapiens) (UniProt Q9NP58). The experiment can be described thus: ABCB6 transporter inhibitors, pilot screen, K562-ABCB6 cells, flow cytometry, validation set (AID 588550;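 active = inhibition above the screen-wide mean plus 3 SD, about 51%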;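 note: 0% = DMSO wells and 100% = benzethonium chloride 70 µM positive control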). Conditions: K562-ABCB6 porphyrin accumulation, 1 h, at 10 µM, stronger effect = higher value.
Experiment [16] can be described thus: promoters of myeloid differentiation in arrested cells, primary screen, cell-based, GFP/MAC1 double positive, flow cytometry, validation set (AID 588685;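 active = differentiation response of at least 50%, scaled between solvent and reference control, from cells with both markers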;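 note: compound exposure lasts four days before antibody staining and flow analysis; 0% = DMSO wells and 100% = 5 µM fulvestrant positive control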). Conditions: ER-HoxA9 marrow cells, stronger effect = higher value, normalized: vehicle 0, fulvestrant 100.

Results filed as inconclusive are left out. Activity calls are given as the source filed them. Cut-off read from the data, not from the text of the source, unless noted: active = percent of DMSO control GFP below about 86%; inactive = the rest, inconclusive results apart.

For orientation: inhibition means the relative decrease from the control value, in per cent.

Sequence of AP-2 complex subunit beta (Homo sapiens) (P63010 whole entry, looked up, the tested form may be a part, one chain of several): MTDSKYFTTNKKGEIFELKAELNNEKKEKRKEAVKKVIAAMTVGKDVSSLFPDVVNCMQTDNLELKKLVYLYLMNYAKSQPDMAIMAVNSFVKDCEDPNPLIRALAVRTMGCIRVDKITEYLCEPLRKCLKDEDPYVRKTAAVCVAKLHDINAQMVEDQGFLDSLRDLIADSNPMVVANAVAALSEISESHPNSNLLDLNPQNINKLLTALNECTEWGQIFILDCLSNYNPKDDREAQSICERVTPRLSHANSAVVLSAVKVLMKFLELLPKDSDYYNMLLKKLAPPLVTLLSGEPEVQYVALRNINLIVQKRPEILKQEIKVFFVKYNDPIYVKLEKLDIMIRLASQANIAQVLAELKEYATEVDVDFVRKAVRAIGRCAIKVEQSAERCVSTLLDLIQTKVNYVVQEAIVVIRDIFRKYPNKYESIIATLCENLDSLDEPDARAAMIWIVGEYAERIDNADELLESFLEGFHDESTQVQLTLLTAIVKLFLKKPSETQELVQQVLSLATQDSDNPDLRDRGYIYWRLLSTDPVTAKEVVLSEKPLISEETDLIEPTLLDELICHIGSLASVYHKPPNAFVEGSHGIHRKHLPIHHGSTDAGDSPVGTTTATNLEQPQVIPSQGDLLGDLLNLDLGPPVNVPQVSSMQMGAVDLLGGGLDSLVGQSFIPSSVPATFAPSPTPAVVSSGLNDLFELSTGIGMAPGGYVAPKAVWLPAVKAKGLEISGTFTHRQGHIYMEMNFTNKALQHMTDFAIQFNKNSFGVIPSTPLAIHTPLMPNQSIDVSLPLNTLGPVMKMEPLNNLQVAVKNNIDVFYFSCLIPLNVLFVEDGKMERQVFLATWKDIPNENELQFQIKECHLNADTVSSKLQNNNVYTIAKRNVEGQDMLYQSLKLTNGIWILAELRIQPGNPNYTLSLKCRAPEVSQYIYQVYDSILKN
Sequence of Integrin beta-1 (Homo sapiens) + Integrin alpha-4 (Homo sapiens) (P05556 whole entry, looked up): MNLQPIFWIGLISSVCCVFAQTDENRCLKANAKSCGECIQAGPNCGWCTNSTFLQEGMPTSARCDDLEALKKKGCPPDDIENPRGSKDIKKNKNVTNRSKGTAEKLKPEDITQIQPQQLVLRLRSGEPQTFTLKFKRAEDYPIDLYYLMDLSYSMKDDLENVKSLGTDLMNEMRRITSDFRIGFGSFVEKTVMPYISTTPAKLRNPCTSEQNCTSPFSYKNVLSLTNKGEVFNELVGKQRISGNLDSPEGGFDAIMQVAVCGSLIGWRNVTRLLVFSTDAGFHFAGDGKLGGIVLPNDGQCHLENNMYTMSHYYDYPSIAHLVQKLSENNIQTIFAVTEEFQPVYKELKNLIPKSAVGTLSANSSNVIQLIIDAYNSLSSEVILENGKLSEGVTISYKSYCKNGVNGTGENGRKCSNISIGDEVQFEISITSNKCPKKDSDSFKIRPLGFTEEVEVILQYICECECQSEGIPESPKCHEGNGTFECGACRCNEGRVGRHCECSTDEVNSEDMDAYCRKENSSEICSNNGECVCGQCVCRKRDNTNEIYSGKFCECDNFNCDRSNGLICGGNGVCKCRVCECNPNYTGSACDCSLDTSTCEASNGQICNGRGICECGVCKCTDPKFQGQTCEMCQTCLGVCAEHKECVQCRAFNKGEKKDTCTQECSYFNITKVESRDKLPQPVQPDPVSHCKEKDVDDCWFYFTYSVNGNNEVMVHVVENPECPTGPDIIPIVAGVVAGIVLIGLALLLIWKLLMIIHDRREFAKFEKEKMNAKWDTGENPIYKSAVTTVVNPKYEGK
Sequence of Integrin beta-1 (Homo sapiens) + Integrin alpha-4 (Homo sapiens) (P13612 whole entry, looked up): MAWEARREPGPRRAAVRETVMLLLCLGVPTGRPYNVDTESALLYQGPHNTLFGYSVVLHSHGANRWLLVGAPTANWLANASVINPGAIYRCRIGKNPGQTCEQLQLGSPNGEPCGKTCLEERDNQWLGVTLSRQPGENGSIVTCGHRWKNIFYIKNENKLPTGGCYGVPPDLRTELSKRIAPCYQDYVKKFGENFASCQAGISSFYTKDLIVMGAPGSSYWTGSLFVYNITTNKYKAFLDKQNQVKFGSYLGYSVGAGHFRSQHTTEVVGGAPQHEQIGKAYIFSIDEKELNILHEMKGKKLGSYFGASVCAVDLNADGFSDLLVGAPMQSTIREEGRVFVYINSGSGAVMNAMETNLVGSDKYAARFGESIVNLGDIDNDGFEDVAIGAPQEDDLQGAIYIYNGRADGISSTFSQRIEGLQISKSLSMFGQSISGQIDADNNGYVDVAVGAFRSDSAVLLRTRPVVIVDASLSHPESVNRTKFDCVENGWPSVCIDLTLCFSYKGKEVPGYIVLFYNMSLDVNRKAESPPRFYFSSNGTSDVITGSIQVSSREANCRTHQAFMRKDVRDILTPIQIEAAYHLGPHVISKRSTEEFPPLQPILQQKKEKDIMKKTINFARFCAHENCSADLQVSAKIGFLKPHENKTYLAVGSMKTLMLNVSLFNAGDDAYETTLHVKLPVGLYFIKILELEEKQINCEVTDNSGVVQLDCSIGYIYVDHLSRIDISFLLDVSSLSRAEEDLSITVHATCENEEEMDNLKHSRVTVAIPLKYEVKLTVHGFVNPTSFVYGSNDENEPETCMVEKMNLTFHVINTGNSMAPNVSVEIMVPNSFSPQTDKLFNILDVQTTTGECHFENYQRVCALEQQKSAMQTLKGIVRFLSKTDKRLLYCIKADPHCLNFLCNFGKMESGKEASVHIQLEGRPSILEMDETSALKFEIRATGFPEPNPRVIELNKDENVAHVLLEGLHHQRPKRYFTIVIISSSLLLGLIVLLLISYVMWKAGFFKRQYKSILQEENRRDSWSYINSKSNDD
Sequence of Beta-adrenergic receptor kinase 1 (Homo sapiens) (P25098 whole entry, looked up): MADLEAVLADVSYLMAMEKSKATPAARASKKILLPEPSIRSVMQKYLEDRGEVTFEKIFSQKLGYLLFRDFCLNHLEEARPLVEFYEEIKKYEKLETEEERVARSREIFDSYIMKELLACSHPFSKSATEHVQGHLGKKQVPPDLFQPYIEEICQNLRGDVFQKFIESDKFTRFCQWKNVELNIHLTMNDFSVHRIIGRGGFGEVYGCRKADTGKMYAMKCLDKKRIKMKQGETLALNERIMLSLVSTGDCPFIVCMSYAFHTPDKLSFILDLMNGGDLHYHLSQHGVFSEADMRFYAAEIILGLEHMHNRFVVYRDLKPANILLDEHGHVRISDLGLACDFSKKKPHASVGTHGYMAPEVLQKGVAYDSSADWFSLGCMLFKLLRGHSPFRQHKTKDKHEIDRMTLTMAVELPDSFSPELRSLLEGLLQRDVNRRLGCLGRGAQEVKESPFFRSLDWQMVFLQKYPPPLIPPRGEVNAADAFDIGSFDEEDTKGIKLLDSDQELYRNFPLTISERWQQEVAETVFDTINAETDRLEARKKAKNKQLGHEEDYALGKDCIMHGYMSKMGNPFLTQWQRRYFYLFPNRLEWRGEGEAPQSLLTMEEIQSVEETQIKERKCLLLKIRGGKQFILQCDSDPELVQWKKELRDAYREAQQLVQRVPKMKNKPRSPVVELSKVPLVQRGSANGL
Sequence of ATP-binding cassette sub-family B member 6 (Homo sapiens) (Q9NP58 whole entry, looked up): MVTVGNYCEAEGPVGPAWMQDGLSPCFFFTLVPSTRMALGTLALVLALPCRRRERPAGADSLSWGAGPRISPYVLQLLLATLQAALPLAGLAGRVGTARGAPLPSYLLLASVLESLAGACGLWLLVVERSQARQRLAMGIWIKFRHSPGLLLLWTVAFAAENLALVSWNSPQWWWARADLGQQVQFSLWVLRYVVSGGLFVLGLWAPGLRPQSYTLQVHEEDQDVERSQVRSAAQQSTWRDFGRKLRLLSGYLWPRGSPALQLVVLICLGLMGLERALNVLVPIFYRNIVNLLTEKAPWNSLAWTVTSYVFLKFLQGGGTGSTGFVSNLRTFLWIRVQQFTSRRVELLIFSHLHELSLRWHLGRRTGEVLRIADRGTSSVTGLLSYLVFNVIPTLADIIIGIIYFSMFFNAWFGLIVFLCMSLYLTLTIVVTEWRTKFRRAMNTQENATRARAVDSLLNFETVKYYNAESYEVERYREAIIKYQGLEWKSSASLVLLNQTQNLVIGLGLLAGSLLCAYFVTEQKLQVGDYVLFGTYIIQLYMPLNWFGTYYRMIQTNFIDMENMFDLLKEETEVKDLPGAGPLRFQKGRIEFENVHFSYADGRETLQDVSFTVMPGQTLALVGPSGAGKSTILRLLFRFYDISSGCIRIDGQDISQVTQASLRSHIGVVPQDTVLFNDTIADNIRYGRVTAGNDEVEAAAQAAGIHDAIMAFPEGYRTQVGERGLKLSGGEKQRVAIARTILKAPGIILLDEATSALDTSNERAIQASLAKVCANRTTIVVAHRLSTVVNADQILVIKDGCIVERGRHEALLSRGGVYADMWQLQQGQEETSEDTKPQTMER
Sequence of Beta-2 adrenergic receptor (Homo sapiens) (P07550 whole entry, looked up): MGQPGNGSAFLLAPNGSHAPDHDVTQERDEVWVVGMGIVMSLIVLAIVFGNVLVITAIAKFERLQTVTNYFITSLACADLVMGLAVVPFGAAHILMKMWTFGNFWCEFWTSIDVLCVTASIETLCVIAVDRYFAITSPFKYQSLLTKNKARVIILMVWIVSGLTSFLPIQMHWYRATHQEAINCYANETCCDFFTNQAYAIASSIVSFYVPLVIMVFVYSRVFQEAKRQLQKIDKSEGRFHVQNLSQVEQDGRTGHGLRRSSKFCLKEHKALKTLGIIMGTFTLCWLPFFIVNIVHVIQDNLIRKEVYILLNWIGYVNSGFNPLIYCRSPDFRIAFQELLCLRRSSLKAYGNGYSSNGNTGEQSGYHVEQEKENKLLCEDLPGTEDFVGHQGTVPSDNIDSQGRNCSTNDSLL

As to `O=C1CCCN1C(=O)CCC(=O)N1CCCC1=O`, in [1], the percent of DMSO control GFP is 107% (inactive). The GFP response vs DMSO was 95.1% (inactive) in experiment [2] and 87.4% (inactive) in [4]. Besides, in [3], the percent response of DMSO control was 109% (inactive). Also, in experiment [5], the GFP response, % of DMSO is 106% (inactive). Moreover, in [6], the double positive events stood at 62.6%. The vesicle binding response in experiment [6] was 235% (inactive). For the same molecule, the inhibition in experiment [7] is -11.9% (inactive); in experiment [11], -9.79% (inactive); in experiment [15] it was -2% (inactive). The superoxide response (% of plate) in experiment [8] is 96.9% (inactive). Further, the aptamer binding inhibition in [9] is 0% (inactive). The response was -7.65% (inactive) in experiment [10] and -1.12% (inactive) in experiment [12]. In addition, the binding (% of control) in experiment [13] is 95.6% (inactive). Moreover, in experiment [14], the efflux inhibition (fraction of control) is -0.1 (inactive). Moreover, the differentiation response in [16] was 2.2% (inactive).

For the molecule `COC(=O)CCC(=O)CN`, in experiment [1], the percent of DMSO control GFP was 102% (inactive). Also, the GFP response vs DMSO in experiment [2] is 106% (inactive); in experiment [4] it was 118% (inactive). Also, the percent response of DMSO control in [3] was 110% (inactive). In [5], the GFP response, % of DMSO is 113% (inactive). Also, the double positive events in [6] is 62.2%. In addition, in experiment [6], the vesicle binding response is 148% (inactive). For the same molecule, the inhibition in [7] was -5.11% (inactive); in experiment [11] it was 7.22% (inactive); in experiment [15] it was 5% (inactive). The superoxide response (% of plate) in experiment [8] was 94% (inactive). Moreover, in experiment [9], the aptamer binding inhibition was -3% (inactive). Besides, the values for the response in experiment [10] and in experiment [12] were 1.35% (inactive) and -6.15% (inactive), respectively. Besides, the binding (% of control) in experiment [13] was 102% (inactive). For the same molecule, the efflux inhibition (fraction of control) in [14] was -0.11 (inactive). Moreover, the differentiation response in experiment [16] is 7.13% (inactive).

Regarding `Cc1nc2c(c3c1[nH]c1ccccc13)C(=O)CC(C)(C)C2`, in [1], the percent of DMSO control GFP was 99.1% (inactive). In addition, the GFP response vs DMSO in [2] and in experiment [4] was 114% (inactive) each time. The percent response of DMSO control in experiment [3] was 86.3% (inactive). Besides, in experiment [5], the GFP response, % of DMSO was 102% (inactive). The same molecule displayed a double positive events in experiment [6] of 59.1%. In addition, in experiment [6], the vesicle binding response is 186% (inactive). For the same molecule, the inhibition in experiment [7] was 6.4% (inactive); in [11], 6.18% (inactive); in [15], 1% (inactive). Further, the superoxide response (% of plate) in experiment [8] is 99.2% (inactive). For the same molecule, the aptamer binding inhibition in experiment [9] is 3% (inactive). Moreover, the response is 31.6% (inactive) in experiment [10] and -1.94% (inactive) in [12]. Besides, the binding (% of control) in experiment [13] was 98.9% (inactive). The efflux inhibition (fraction of control) in experiment [14] is 0.3 (inactive). Also, the differentiation response in [16] is -5.6% (inactive).

On to `NNC(=O)c1ccncc1`, for which, in experiment [1], the percent of DMSO control GFP was 102% (inactive). The GFP response vs DMSO was 113% (inactive) in experiment [2] and 117% (inactive) in experiment [4]. Further, the percent response of DMSO control in experiment [3] is 93.9% (inactive). Further, the GFP response, % of DMSO in experiment [5] is 105% (inactive). In [6], this molecule registered a double positive events of 61.7%. Also, the vesicle binding response in experiment [6] was 175% (inactive). The inhibition is -14.1% (inactive) in [7], -2.19% (inactive) in experiment [11] and 1% (inactive) in experiment [15]. Moreover, the superoxide response (% of plate) in [8] was 90.8% (inactive). In addition, the aptamer binding inhibition in [9] was 4% (inactive). Also, the response in [10] was -10.5% (inactive); in experiment [12] it was 2.56% (inactive). Besides, in [13], the binding (% of control) is 98.4% (inactive). Besides, the efflux inhibition (fraction of control) in experiment [14] was -0.1 (inactive). In [16], the differentiation response was -2.4% (inactive).

For the molecule `CCC(C)n1ncn(-c2ccc(N3CCN(c4ccc(OCC5COC(Cn6cncn6)(c6ccc(Cl)cc6Cl)O5)cc4)CC3)cc2)c1=O` (stereo not given), the percent of DMSO control GFP in experiment [1] was 115% (inactive). The GFP response vs DMSO is 110% (inactive) in experiment [2] and 133% (inactive) in experiment [4]. In experiment [3], the percent response of DMSO control was 97.1% (inactive). Besides, the GFP response, % of DMSO in experiment [5] was 102% (inactive). The molecule also showed a double positive events in [6] of 58.2%. For the same molecule, the vesicle binding response in experiment [6] is 22.8% (inactive). For the same molecule, the results for the inhibition in experiment [7], in [11] and in [15] were 3.98% (inactive), -13.8% (inactive) and 7% (inactive), respectively. In addition, the superoxide response (% of plate) in experiment [8] was 53.9% (active). Moreover, in experiment [9], the aptamer binding inhibition is 4% (inactive). Also, the values for the response in [10] and in [12] were 8.75% (inactive) and 1.4% (inactive), respectively. Moreover, the binding (% of control) in experiment [13] is 99.3% (inactive). Also, in [14], the efflux inhibition (fraction of control) is 0.55 (active). Also, the differentiation response in experiment [16] is 6.49% (inactive).

The values are drawn from PubChem BioAssay.
